Compound activity deposited in PubChem by National Center for Advancing Translational Sciences (NCATS).
TGFb SMAD3 inh: blocks TGF-b signaling; HepG2 CAGA-GFP TGF-b/SMAD3 reporter, GFP fluorescence, 18 h; TGF-beta stimulated, 500 pg/mL final; Potency, µM (top dose mostly 46.1 µM), hits mostly inhibitors; 410,000 tested, 1.2% active; AID 588855; also: nearly all actives have a fitted effect of over 65% in size
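TGF-beta reporter screen: HEPG2 CAGA-GFP, 1% FBS, 500 pg/mL TGF-beta final, 18 h; per-cell GFP summed per well; curves fitted and categorized by class.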
ATXN2 expr inh: reduces ATXN2 reporter expression in HEK-293 cells; 360,000 tested, 0.72% active; AID 1745845; HEK-293 ATXN2-luciferase reporter, luminescence, 24 h; Potency, µM (doses to about 57 µM), most hits filed as inhibitors; also: nearly all actives have a fitted effect of over 55% in size
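qHTS (up to 57 uM final) was run with 24 h compound exposure of reporter cells at 37 °C. Each well was multiplexed: SteadyGlo luminescence measured ATXN2-luciferase expression after a fluorogenic Gly-Phe-AFC viability readout (25 uM final).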
DT40 TDP1 CPT: growth inhibition of DT40 Tdp1-/-;hTDP1 cells with camptothecin (screen for TDP1 inhibitors). chicken DT40 Tdp1-/-;hTDP1 cells + 20 nM CPT, ATP luminescence, 48 h. Potency, µM (highest dose often 46.2 µM), most hits filed as inhibitors. 420,000 tested, 12% active. AID 686979; also: nearly all actives have a fitted effect of over 55% in size
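Chicken DT40 Tdp1-/- cells stably complemented with human TDP1 were seeded at 400 cells/well in medium containing 20 nM camptothecin, exposed to pin-transferred compounds, and grown at 37 °C for at least 48 hr. Viability was read as ATP luminescence.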
ATXN viability: viability counter-screen for ATXN expression inhibitors | Potency, µM (series often up to 56.7 µM), actives largely listed as cytotoxic | S2 cells (HEK-293 line with an ATXN2-luciferase reporter) viability, CellTiter-Fluor protease fluorescence, 24 h | 400,000 tested, 0.49% active; also: nearly all actives have a fitted effect of over 40% in size
HepG2 tox: counter-screen for TGF-b inhibitors: cytotoxicity in HepG2 cells | HepG2 CAGA-GFP viability, ATP luminescence, 18 h | Potency, µM (highest dose often 46.1 µM), hits mostly cytotoxic | 410,000 tested, 0.76% active
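CellTiter-Glo luminescence gave cytotoxicity after 18 hours at 37 degrees C. The cells were HepG2 CAGA-GFP in 1% FBS DMEM, stimulated with 500 pg/mL TGF-beta after compound addition. %Activity was normalised to no-cell wells (complete cell-killing) and DMSO (no toxicity), and curves were fitted and classified.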
TDP1 cell noCPT: qHTS for Inhibitors of human tyrosyl-DNA phosphodiesterase 1 (TDP1): qHTS in cells in absence of CPT | DT40 Tdp1-/- hTDP1 cells, no CPT, ATP luminescence, 48 h | 420,000 tested, 15% active | Potency, µM (doses to about 46.2 µM), most hits filed as inhibitors; also: nearly all actives have a fitted effect of over 55% in size
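Stably hTDP1-transfected Tdp1-null chicken DT40 cells were treated with library compounds minus camptothecin and grown for at least 48 hr at 37 °C, after which cellular ATP was quantified by luminescence.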
A number is an active result; - = inactive; ? = inconclusive; . = no result shown; [ ] = another dose, or the depositor's remark. Shown are actives, neighbours in structure and some others; about 17% of the full set was active somewhere. Calls follow the shape of the dose curve; as a rule, active = well fitted curve in the direction sought with a large enough effect; inconclusive = small, poorly fitted or top-dose-only effect, or another doubt; inactive = no such curve, though single readings can be large; an effect the other way counts as inactive or inconclusive.

SMILES	TGFb SMAD3 inh	ATXN2 expr inh	DT40 TDP1 CPT	ATXN viability	HepG2 tox	TDP1 cell noCPT
CCOc1ccc(C(=O)c2cn(CC(=O)Nc3ccc(F)c(F)c3)c3cc4c(cc3c2=O)OCCO4)cc1	?	-	?	-	-	26µM
CCCNC(=O)C1(C)CCCN(Cc2ccc(Oc3ccccc3)cc2)C1 (stereo unspecified)	?	-	21µM	-	-	18µM
CC(Sc1nc2c(c(=O)[nH]1)CCCC2)C(=O)Nc1ccc(Br)cn1 (stereo unspecified)	-	-	23µM	-	-	16µM
COc1ccc(C(NC(C)=O)c2ccc3cccnc3c2O)cc1OC (stereo unspecified)	-	.	6.31µM	.	-	6.31µM
Cc1cc(C(=O)Nc2nc3c(C)cccc3s2)c(C)o1	?	-	-	?	-	-
CCOC(=O)C(=CNc1ccc(NC2=NCC(C)S2)cc1)C(=O)OCC (stereo unspecified)	-	-	9.2µM	-	-	6.5µM
COc1ccc(C2C(C(C)=O)=C(C)N=c3s/c(=C\c4cc(C)n(C)c4C)c(=O)n32)c(OC)c1 (stereo unspecified)	-	-	?	-	-	?
CC1=C(C(=O)OC(C)C)C(c2cccc(F)c2)n2ncnc2N1 (stereo unspecified)	-	-	15µM	-	-	16µM
C[C@@H]1C(=O)O[C@H]2CC34[C@H]5C[C@@H](C(C)(C)C)C36[C@H](OC(=O)[C@@H]6O)O[C@@]4(C(=O)O5)[C@]21O (stereo partly specified)	.	-	.	.	.	.
COc1ccccc1-c1nccc(NCc2cccnc2)n1	.	.	-	.	.	-
S=C1SC2(CCCCCC2)NC2=C1CCCCC2	-	.	?	.	-	13µM
CC(C)OCCCn1c(SCC(=O)Nc2ccccc2C(F)(F)F)nc2nccnc2c1=O	-	-	-	-	2.5µM	-
COCCN(C(=O)COC(=O)CCOc1ccccc1C)c1c(N)n(Cc2ccccc2)c(=O)[nH]c1=O	-	-	-	-	-	-
Cc1ccc(S(=O)(=O)N(C)C)cc1NC(=S)NC(=O)C12CC3CC(CC(C3)C1)C2	-	-	9.2µM	-	-	8.2µM
COc1ccc(-c2nc3cnc(N4CCNCC4)nc3n(-c3ccc(OC)cc3)c2=O)cc1	.	.	18.4µM	.	.	?
CC(=O)O[C@@H]1C(=O)O[C@@H]2[C@H]1OC(=O)[C@@H]2OC(C)=O	.	-	-	-	.	-
COc1ccc(Oc2nc(-c3ccccn3)nc3ccccc23)cc1	?	-	3.3µM	?	-	4.1µM
CCCNC(=O)Cn1nc(-c2ccc(C)c(C)c2)c2cnc3ccc(F)cc3c21	-	-	?	-	-	-
CCCCn1c(=O)[nH]c(=O)c2c1nc(CN1C(=O)c3ccccc3S1(=O)=O)n2CCC	-	-	-	-	-	?
CC(C)N1CCCC(C)(C(=O)Nc2cccc(Oc3ccccc3)c2)C1 (stereo unspecified)	?	-	?	-	-	13µM
CC1(C)Nc2ccc(O)cc2-c2c1ssc2=S	-	-	0.731µM	?	-	2.06µM
C[C@H](O)[C@@H]1CN2CCc3c([nH]c4ccccc34)[C@@H]2C[C@@H]1N(C)Cc1cc(Cl)cc(Cl)c1	-	-	?	-	-	23µM
CCOC(=O)C1=C(C)N(Cc2ccccc2)C(=O)NC1c1ccccc1OS(=O)(=O)c1ccccc1[N+](=O)[O-] (stereo unspecified)	?	-	10µM	?	-	9.2µM
CC(Oc1cc2oc(=O)c3c(c2cc1Cl)CCC3)C(=O)NCc1ccncc1 (stereo unspecified)	-	-	-	-	-	?
COc1cc2[nH]c(=O)n(Cc3ccc(C(=O)NCc4ccccc4)cc3)c(=O)c2cc1OC	-	-	18.4µM	-	-	?
SMILES	TGFb SMAD3 inh	ATXN2 expr inh	DT40 TDP1 CPT	ATXN viability	HepG2 tox	TDP1 cell noCPT
COc1ccc(C2CC(=O)C=C(NCCC(C)C)C2)cc1 (stereo unspecified)	-	-	?	-	-	15µM
COc1cccc(C(=O)C2CN(c3ccccc3)CC2c2ccc(Cl)cc2)c1 (stereo unspecified)	-	-	?	-	-	-
Cc1ccc(Cc2nc3ccccc3nc2SCC(=O)N2CCN(c3ccccc3)CC2)cc1	-	.	-	.	-	-
O=C(CC1C(=O)NCCN1CC1CCCCC1)NCc1cc(F)ccc1F (stereo unspecified)	?	-	23µM	-	-	?
Cc1ccnc(NC(=O)c2c(-c3ccccc3Cl)noc2C)c1	-	-	?	-	-	-
COc1ccc(OCC(O)CNC(C)c2ccccc2)cc1 (stereo unspecified)	-	.	?	-	-	?
NN1C(=O)NC(c2ccccc2)(c2ccccc2)C1=O	-	-	-	-	-	-
COc1ccc(-c2c[n+](CC(=O)N3c4ccccc4Sc4ccccc43)c3n2CCC3)cc1	-	-	2.3µM	-	-	2.1µM
Cc1onc(-c2ccccc2Cl)c1C(=O)Nc1sc2c(c1C(N)=O)CCC(C)C2 (stereo unspecified)	?	-	-	-	-	-
CC(C)C[C@H]1COc2cc(N3CCC[C@H]3CO)ccc2S(=O)(=O)N1	.	-	-	-	.	-
COc1ccc(OC)c(C(=O)N2CCOc3ccc(C(C)(O)CN(C)C)cc3C2)c1 (stereo unspecified)	.	.	-[9.04 µM]	-	.	-
O=C(CN1C(=O)C2(SCC(=O)N2c2ccccc2)c2ccccc21)Nc1ccccc1C(F)(F)F (stereo unspecified)	-	-	23.1µM	-	-	?
COc1ccc(C(=O)CC(=O)C(=O)Nc2cccc(F)c2)cc1	-	-	?	-	-	15µM
Cc1[nH]c2ccccc2c1CCN(Cc1cccs1)C(=S)Nc1ccccc1	?	?	?	?	-	?
CN(Cc1nc(-c2ccc(Cl)cc2)no1)C(=O)c1ccc2c(c1)OCO2	-	-	-	?	-	-
OCCN1CCN(Cc2ccc3c(c2)CN(Cc2cccc4ncccc24)CCO3)CC1	.	.	-[9.04 µM]	?	.	?
CC(C(=O)NCc1ccc(F)cc1)n1ccc2cc(S(=O)(=O)N3CCCC3)ccc21 (stereo unspecified)	-	-	?	-	-	?
CN(C(=O)Cn1ncc2c1-c1ccccc1OC2)c1ccc(Br)cc1	?	-	-	-	-	?
CCc1ccc(OC)c(S(=O)(=O)Nc2ccc(Cc3ccncc3)cc2)c1	?	-	7.3µM	-	-	8.2µM
Cc1cc(NC(=O)CSc2nc3ccccc3[nH]2)no1	-	-	-	-	-	-
COc1ccccc1-c1cn[nH]c1-c1ccc(OCc2ccc(F)cc2)cc1O	?	-	?	-	-	?
